Our source for the morphology score and SARS-CoV-2 infection rate values is the supplement of paper PMC13380429.

The structures appear in SMILES notation.

In experiment [1] the test system is Vero E6 infected with SARS-CoV-2. Briefly: morphology score (similarity to uninfected cells); higher = more like uninfected cells. The note with it: 24 h.
The test system is the same in experiment [2]. Briefly: SARS-CoV-2 infection rate relative to infected DMSO; higher = more infection, active = 60 or less. Particulars: 24 h.

As to `O=C(O)c1ccc(Nc2ncc3c(n2)-c2ccc(Cl)cc2C(c2c(F)cccc2F)=NC3)cc1` (10 µM), the morphology score in experiment [1] was 0.00168. For the same compound, the SARS-CoV-2 infection rate in experiment [2] is 109% (inactive).

`CC(C)Cc1ccc([C@@H](C)C(=O)NCCO)cc1` (racemic) [mabuprofen] (10 µM) gave a morphology score in experiment [1] of 0.127. In experiment [2], the SARS-CoV-2 infection rate was 109% (inactive).

`OCC(Br)(Br)Br` [tribromoethanol] (10 µM) yielded a morphology score in experiment [1] of -0.0304. For the same compound, in experiment [2], the SARS-CoV-2 infection rate was 118% (inactive).

The compound `Cc1ccc(CCCO)c(NCc2ccc3nc(NCCCN4CCOCC4)n(Cc4nc(C)ccc4O)c3c2)c1` (10 µM) returned a morphology score in experiment [1] of 0.227. Besides, in experiment [2], the SARS-CoV-2 infection rate is 96.5% (inactive).

In the case of `O=C(O)[C@H]1CCCN(CCC=C(c2ccccc2)c2ccccc2)C1` (racemic) (10 µM), the morphology score in experiment [1] came to 0.0757. Moreover, in experiment [2], the SARS-CoV-2 infection rate is 88.5% (inactive).

In experiment [1], `COc1ccc(C(=O)NCc2ccc(OCCN(C)C)cc2)cc1OC` [itopride] (10 µM) showed a morphology score of 0.19. Besides, the SARS-CoV-2 infection rate in experiment [2] was 90.5% (inactive).

In experiment [1], `O=C(O)CCCN1CCC(O[C@@H](c2ccc(Cl)cc2)c2ccccn2)CC1` [bepotastine] (10 µM) gave a morphology score of 0.0921. In addition, the SARS-CoV-2 infection rate in experiment [2] was 90% (inactive).

`O=C(Nc1cc(-c2ccccc2)nn1-c1ccccc1F)c1ccc([N+](=O)[O-])cc1` (10 µM) registered a morphology score in experiment [1] of 0.233. Also, the SARS-CoV-2 infection rate in experiment [2] was 93.5% (inactive).

In experiment [1], `c1ccc2sc(SNC3CCCCC3)nc2c1` [N-cyclohexyl-2-benzothiazolesulfenamide] (10 µM) came in with a morphology score of -0.00896. Moreover, in experiment [2], the SARS-CoV-2 infection rate is 106% (inactive).

The compound `CC(C)(C)c1ccc(O)cc1` [4-tert-butylphenol] (10 µM) had a morphology score in experiment [1] of 0.0892. For the same compound, the SARS-CoV-2 infection rate in experiment [2] is 110% (inactive).

For the compound `CN(C)CC(c1ccc(O)cc1)C1(O)CCCCC1` (stereo not given) [desvenlafaxine] (10 µM), the morphology score in experiment [1] amounted to 0.0229. Also, the SARS-CoV-2 infection rate in experiment [2] is 106% (inactive).

In experiment [1], `Cc1ccc(S(=O)(=O)NCl)cc1` [chloramine-T] (10 µM) yielded a morphology score of 0.043. Moreover, in experiment [2], the SARS-CoV-2 infection rate is 104% (inactive).

In experiment [1], `CN(C)c1ccc2nc3ccc(=[N+](C)C)cc-3sc2c1` [methylene-blue] (0.833333 µM) displayed a morphology score of 0.152. Also, in experiment [2], the SARS-CoV-2 infection rate is 104% (inactive).

Consider `O=c1ccn([C@@H]2O[C@H](CO)[C@@H](O)[C@H]2O)c(=O)[nH]1` [uridine] (10 µM), for which the morphology score in experiment [1] came out at 0.318. The SARS-CoV-2 infection rate in experiment [2] is 96.5% (inactive).

`Cn1c(=O)c2c(ncn2CCO)n(C)c1=O` [etofylline] (10 µM) registered a morphology score in experiment [1] of 0.0956. For the same compound, the SARS-CoV-2 infection rate in experiment [2] was 104% (inactive).

In turn, `O=C1Nc2ccccc2/C1=C1/Nc2ccccc2C1=O` [indirubin] (10 µM) came in with a morphology score in experiment [1] of 0.173. In addition, the SARS-CoV-2 infection rate in experiment [2] was 99% (inactive).

In the case of `CS(=O)(=O)N1CCN(Cc2cc3nc(-c4cccc5[nH]ncc45)nc(N4CCOCC4)c3s2)CC1` (10 µM), the morphology score in experiment [1] is -0.319. The SARS-CoV-2 infection rate in experiment [2] is 89% (inactive).

With `CCOc1ccc(C(=O)OCCN(CC)CC)cc1` [parethoxycaine] (10 µM), in experiment [1], the morphology score amounted to 0.157. In experiment [2], the SARS-CoV-2 infection rate was 108% (inactive).

As for `Cc1cc(Cn2cnc3c2C[C@@H](C(=O)O)N(C(=O)C(c2ccccc2)c2ccccc2)C3)ccc1N(C)C` (10 µM), in experiment [1], the morphology score came to 0.0919. Besides, the SARS-CoV-2 infection rate in experiment [2] was 99% (inactive).

Consider `CCOC(=O)c1ccc(O)cc1` [ethyl-paraben] (10 µM), for which the morphology score in experiment [1] is -0.0381. Also, the SARS-CoV-2 infection rate in experiment [2] is 104% (inactive).

Take `O=C(NC(O)C(Cl)(Cl)Cl)NC(O)C(Cl)(Cl)Cl` (stereo not given) [dicloralurea] (10 µM): the morphology score in experiment [1] came to 0.108. In experiment [2], the SARS-CoV-2 infection rate is 106% (inactive).

For `CC[C@H](NC(=O)c1c(C)c(-c2ccccc2)nc2ccccc12)c1ccccc1` (10 µM), the morphology score in experiment [1] is 0.0423. Further, the SARS-CoV-2 infection rate in experiment [2] is 101% (inactive).

Turning to `N#Cc1cccc(C(=O)Nc2cc(-c3ccccc3)nn2-c2ccccc2)c1` (10 µM), in experiment [1], the morphology score was -0.166. Also, the SARS-CoV-2 infection rate in experiment [2] is 104% (inactive).

In experiment [1], `COc1ccc(Br)cc1S(=O)(=O)NC(=O)/C=C/c1ccccc1Cc1ccc2ccccc2c1` (10 µM) displayed a morphology score of 0.19. In experiment [2], the SARS-CoV-2 infection rate is 79.5% (inactive).

For the compound `Cn1c(=O)c2c(ncn2C)n(C)c1=O` [caffeine] (10 µM), the morphology score in experiment [1] was -0.174. Further, the SARS-CoV-2 infection rate in experiment [2] was 113% (inactive).

In experiment [1], `Cc1ccc(CC2(O)CCN(CCOc3ccc(O)cc3)CC2)cc1` (10 µM) displayed a morphology score of -0.0871. The SARS-CoV-2 infection rate in experiment [2] is 111% (inactive).

In experiment [1], `C/C(=C\c1csc(C)n1)[C@@H]1C[C@@H]2O[C@]2(C)CCC[C@H](C)[C@H](O)[C@@H](C)C(=O)C(C)(C)[C@@H](O)CC(=O)N1` [ixabepilone] (10 µM) showed a morphology score of -0.0812. For the same compound, the SARS-CoV-2 infection rate in experiment [2] is 108% (inactive).

For `Cn1ncnc1COc1nn2c(-c3cc(F)ccc3F)nnc2cc1C(C)(C)C` (10 µM), the morphology score in experiment [1] stood at 0.166. In addition, the SARS-CoV-2 infection rate in experiment [2] was 96.5% (inactive).

In the case of `O=C(CN1CCN(Cc2ccc3c(c2)OCO3)CC1)N1c2ccccc2Sc2ccccc21` [fenoverine] (10 µM), the morphology score in experiment [1] was 0.02. In addition, the SARS-CoV-2 infection rate in experiment [2] was 110% (inactive).

For the compound `CC(=O)[C@H]1CC[C@H]2[C@@H]3CC[C@H]4C[C@](C)(O)CC[C@]4(C)[C@H]3CC[C@]12C` [ganaxolone] (10 µM), the morphology score in experiment [1] is -0.0442. Moreover, in experiment [2], the SARS-CoV-2 infection rate was 104% (inactive).
